Sfp PPTase inh: qHTS Assay for Inhibitors of Bacillus subtilis Sfp phosphopantetheinyl transferase (PPTase). Potency, µM, for inactives: largest response in the series, negative = inhibition, actives largely listed as inhibitors. AID 1490, 2009. Biochemical Sfp PPTase activity, qHTS. actives 3.5% (n = 310,000). 4'-phosphopantetheinyl transferase ffp (Bacillus subtilis), Q9F4F7;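 note: the enzyme is Sfp with the accession as filed and its product quenches rhodamine fluorescence; potency is the fitted concentration of half-maximal effect; 0% = enzyme reaction without inhibitor and -100% = no enzyme wells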
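Compounds were incubated with enzyme (final 15 nM) for 15 min at room temperature before substrate addition started the reaction. Fluorescence at 525 nm excitation, 598 nm emission was recorded immediately and after 30 minutes.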
Tau fibril FP: qHTS for Inhibitors of Tau Fibril Formation, Fluorescence Polarization; Microtubule-associated protein tau (Homo sapiens), P10636; K18 P301L tau heparin fibrillization, Alexa594 FP, 6 h; actives 0.39% (n = 280,000); Potency, µM (titrated, usually from 57.7 µM), without a hit: at the top dose activity, negative = inhibition, most hits filed as inhibitors; note: potency is the fitted concentration of half-maximal effect; nearly all actives have a fitted effect of over 55% in size
Target sequence (P10636 561-689 P618L limits assumed): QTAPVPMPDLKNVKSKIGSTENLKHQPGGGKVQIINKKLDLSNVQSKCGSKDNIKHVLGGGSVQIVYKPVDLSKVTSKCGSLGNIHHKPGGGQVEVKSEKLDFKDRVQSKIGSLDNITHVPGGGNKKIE
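Heparin (20 uM) drove fibril formation of recombinant tau K18 P301L, 15 uM unlabeled with 0.24 uM Alexa 594 label, for 6 hr at 37 C in 100 mM sodium acetate pH 7. Fluorescence polarization (555/632 nm) read 1 hr after 30 uM ThT.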
FBPA coupling cs: qHTS Assay for Inhibitors of Fructose-1,6-bisphosphate Aldolase from Giardia Lamblia: Coupling assay counterscreen; coupling enzyme system counterscreen, AmpLite Red fluorescence; activity change, negative = inhibition, % at 58.2 µM, hits read low; actives 0.67% (n = 290,000); in the data active = activity change below about -30%
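Final compound at 57.5 uM, incubated 10 min at RT with coupling enzyme reagent (glyceraldehyde-3-phosphate), then 20 min with substrate and AmpLite Red detection. Fluorescence read at 525/598 nm; tests interference with the coupling assay, not aldolase inhibition.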
Tau ThT inhib: qHTS for Inhibitors of Tau Fibril Formation, Thioflavin T Binding; Potency, µM (highest dose often 57.4 µM), inactives show top-dose activity, negative = inhibition, actives largely listed as inhibitors; actives 2.1% (n = 270,000); Microtubule-associated protein tau (Homo sapiens), P10636; recombinant tau K18 P301L, heparin-induced fibrillization, ThT fluorescence; note: potency is the fitted concentration of half-maximal effect; nearly all actives have a fitted effect of over 55% in size
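Using a mix of unlabeled (15 uM) and Alexa 594-labeled (0.24 uM) tau K18 P301L, heparin-triggered fibrillization over 6 hr at 37 C was scored by ThT fluorescence.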
Tau fluor counter: Counterscreen qHTS for Inhibitors of Tau Fibril Formation, Fluorescence Polarization | AID 1463, 2008 | tau K18 P301L Alexa594 fluorescence, heparin fibrillization | actives 0.93% (n = 280,000) | Potency, µM (highest dose often 57.7 µM), for the others: top-dose activity change, negative = decrease; note: potency is the fitted concentration of half-maximal effect; nearly all actives have a fitted effect of over 55% in size
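Human tau K18 P301L (15 uM unlabeled, 0.24 uM Alexa 594-labeled) in 100 mM sodium acetate pH 7 with 20 uM heparin, 6 hr at 37 C. ThT 30 uM added, 1 hr ambient; Alexa 594 FP and total fluorescence read at 555/632 nm.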
Numbers without * were called inactive; ! = a repeat was not active; [ ] = remark or other dose. Compounds with a hit are over-represented: about 5.2% of the library has one in this group of screens. Unless noted, calls come from the whole dose curve; as a rule, active = well fitted curve in the direction sought with a large enough effect; inconclusive = small, poorly fitted or top-dose-only effect, or another doubt; inactive = no such curve, though single readings can be large; an effect the other way counts as inactive or inconclusive. Unless noted, % is set by controls: 0 for no effect and ±100 for the full control effect.

Results for C(=N\NC1=Nc2cccc3cccc1c23)/c1ccccn1 ?
Sfp PPTase inh: 45µM*; Tau fibril FP: 4%; FBPA coupling cs: -15; Tau ThT inhib: 2.8µM*; Tau fluor counter: inconclusive

How did Cc1cc(C(=O)CSc2nnnn2C)c(C)n1Cc1ccco1 do in these assays?
Sfp PPTase inh: -5%; Tau fibril FP: 11%; FBPA coupling cs: 2; Tau ThT inhib: -9%; Tau fluor counter: -4%

What do the screens show for `CCN(CC)C1CCN(C(=O)c2cc(COc3ccc(-n4cncn4)cc3)on2)C1` (stereo not drawn)?
Sfp PPTase inh: 13%; FBPA coupling cs: -1

Results for CC(=O)C(Sc1nn(C)c(=S)s1)C(=O)Nc1ccccc1 (stereo not drawn) ?
Sfp PPTase inh: 40µM*; Tau fibril FP: inconclusive; FBPA coupling cs: 3; Tau ThT inhib: inconclusive; Tau fluor counter: -10%

What do the screens show for `COCCCNS(=O)(=O)c1ccc(Oc2ncc(C(F)(F)F)cc2Cl)cc1`?
Sfp PPTase inh: -24%; Tau fibril FP: 6%; FBPA coupling cs: 0; Tau ThT inhib: -27%; Tau fluor counter: -18%

How did CC[C@H](C)[C@H](NC(=O)[C@H](Cc1ccc(O)cc1)NC(=O)[C@@H]1CCCN1C(=O)[C@H](CCCN=C(N)N)NC(=O)[C@H](CCCN=C(N)N)NC(=O)[C@@H]1CCCN1C(=O)[C@H](CCCCN)NC(=O)[C@H](CC(N)=O)NC(=O)[C@H](CCC(N)=O)NC(=O)[C@H](Cc1ccc(O)cc1)NC(=O)[C@H](CC(C)C)NC(=O)[C@@H]1CCC(=O)N1)C(=O)N[C@@H](CC(C)C)C(=O)O do in these assays?
Sfp PPTase inh: 15%; FBPA coupling cs: -2

Results for CC[N+](C)(C)CC/C=C1/c2ccccc2Sc2ccc(Cl)cc21 ?
Sfp PPTase inh: -15%; Tau fibril FP: 7%; FBPA coupling cs: -3; Tau ThT inhib: -3%; Tau fluor counter: 5%

How did CC(NCC1(N2CCOCC2)CCCCC1)C(=O)Nc1ccc(Cl)cc1Cl (stereo not drawn) do in these assays?
Sfp PPTase inh: 56µM*; Tau fibril FP: 5%; FBPA coupling cs: 2; Tau ThT inhib: -12%; Tau fluor counter: -10%

What do the screens show for `Cc1cc(C)c2c(c1)C1C=CCC1C(c1ccc(S(=O)(=O)N3CCOCC3)cc1)N2` (stereo not drawn)?
Sfp PPTase inh: 40µM*; Tau fibril FP: 5%; FBPA coupling cs: 2; Tau ThT inhib: -1%; Tau fluor counter: -3%

How did CCn1c(SCC(=O)Nc2cc(C)ccc2F)nnc1-c1ccccc1O do in these assays?
Tau fibril FP: -3%; Tau ThT inhib: 0%; Tau fluor counter: -6%

Results for Cc1ccc(C)c(Cn2c3ccccc3c3cnn(CC(=O)NC(C)CCc4ccccc4)c(=O)c32)c1 (stereo not drawn) ?
Tau fibril FP: -7%; Tau ThT inhib: 11%; Tau fluor counter: 0%

Results for C=CCNC1=C(Cl)C(=O)c2ccccc2C1=O ?
Sfp PPTase inh: -10%; Tau fibril FP: 2%; FBPA coupling cs: -35*; Tau ThT inhib: 1%; Tau fluor counter: 7%

How did Cc1c(NC(=O)C(F)(F)F)ccc2nc3c(=O)n(C)c(=O)n(C)c3nc12 do in these assays?
Tau fibril FP: -5%; Tau ThT inhib: inconclusive; Tau fluor counter: -17%

Results for CCc1nc2sc3c(c2c(=O)o1)CCCC3 ?
Sfp PPTase inh: 25µM*; Tau fibril FP: -2%; FBPA coupling cs: -7; Tau ThT inhib: inconclusive; Tau fluor counter: -19%

Results for CCN(CC)C(=O)Cn1c(SCC(=O)Nc2ccc(C)c(C)c2)nc2ccccc21 ?
Tau fibril FP: 0%; Tau ThT inhib: -4%; Tau fluor counter: -4%

How did Nc1cc(N)c(OCC(F)(F)F)cc1OCC(F)(F)F do in these assays?
Sfp PPTase inh: inconclusive; Tau fibril FP: 13µM*; FBPA coupling cs: -50*; Tau ThT inhib: 3.2µM*; Tau fluor counter: inconclusive

What do the screens show for `COC(=O)Cc1[nH]n(-c2nc3ccccc3s2)c(=O)c1C(C)=Nc1ccc(C)cc1`?
Sfp PPTase inh: 56µM*; Tau fibril FP: 3%; FBPA coupling cs: 2; Tau ThT inhib: inconclusive; Tau fluor counter: -4%

What do the screens show for `O=C(N[C@H]1CCCc2ccccc21)O[C@@H]1C(=O)c2cc(Br)ccc2O[C@H]1c1ccc2c(c1)OCO2`?
Sfp PPTase inh: -18%; Tau fibril FP: -1%; FBPA coupling cs: 1; Tau ThT inhib: -8%; Tau fluor counter: -3%

Results for O=[N+]([O-])c1cc(CN2CCCC2)c2cccnc2c1O ?
Sfp PPTase inh: -2%; Tau fibril FP: -14%; FBPA coupling cs: -35*; Tau ThT inhib: 16µM*; Tau fluor counter: -23%
